Among the data in PubChem BioAssay (NCI) are growth values, retold here.

This is part of a sample that, as a whole, favours compounds with a hit. Of some 83,000 tested, about 20% had one in any assay.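 96-well plates, one dose, 48 hours. Percent growth reported; active if below 10.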 Calls of active or inactive are those of the source.

This experiment concerns M14 melanoma. Put plainly: NCI-60 one-dose screen, 48 h (100 = growth as untreated, 0 = no growth, -100 = all killed). Conditions: 10 µM unless noted. As to the method: Growth inhibition of the M14 human tumor cell line is measured as a screen for anti-cancer activity. Cells are grown in 96 well plates and exposed to the test compound for 48 hours. Compounds are tested at a single concentration, which is 10^-5 M for most compounds. The reported endpoint is percent growth (GI% or GIPRCNT), where numbers from 0 - 100% represent growth inhibition, and numbers from -100% - 0 represent cell death. For example, a value of 40 represents 60% growth inhibition. A value of 0 means no net growth occurred over the course of the experiment. A value of -40 indicates 40% of cells at the beginning of the experiment died by the end of the experiment. A value of -100 means all cells are dead at the end of the experiment.
NCI-60 Human Tumor Cell Lines Screen was performed using the standard one-dose NCI protocol, which is described in more detail at https://dtp.cancer.gov/discovery_development/nci-60/default.htm.
Compounds with GIPRCNT values below 10 were considered active. Activity score was based on GIPRCNT using the following formula: […]
Score is 0 for GIPRCNT values of 100 or above, 50 for GIPRCNT values of 0, and 100 for GIPRCNT values of -100.
For `COc1ccc2c(c1)/C(=N/c1n[nH]c(=S)s1)C(=O)N2`, the growth was 103% (inactive).

Take `C=CCC(CCCC)(C(=O)OCC)C(=O)OCC`: the growth is 96.8% (inactive). For the compound `O=C(/C=C/c1ccc(Oc2ccc(Br)cc2)cc1)c1ccc(Br)cc1`, the growth was 93.5% (inactive).

`CN1CCN(c2ccc3nc4c(nc3c2C(F)(F)F)C(=O)c2ncccc2C4=O)CC1`: the growth is -89.6% (active). Consider `CN1CCN(C(=O)[C@@]2(C)CC[C@]3(C)CC[C@]4(C)C(=CC[C@@H]5[C@@]6(C)CCC(=O)NC(C)(C)[C@@H]6CC[C@]54C)[C@@H]3C2)CC1`, for which the growth is 0.579% (active). `C=C1C(=O)O[C@H]2[C@H]1CC/C(CNC(=O)c1c[nH]c3ccc(F)cc13)=C\CC[C@@]1(C)O[C@@H]21`: the growth is -26.1% (active). For `CN(CCCNC(=O)Cc1ccc2ccc3cccc4ccc1c2c34)CCCNc1cc(-c2ccc3ccccc3c2)nc2ccccc12`, the growth is -74.4% (active). For `CCN1C(=O)N(CC)C2Nn3c(s/c(=C\c4ccccc4Br)c3=O)=NC21` (stereo not given), the growth is 9.07% (active). Turning to `CC/C=C\C[C@H](O)C/C=C1/C(=O)C=C[C@@H]1C/C=C\CCCC(=O)O`, the growth was 57.8% (inactive).

Consider `CS(=O)(=O)Nc1cc(-c2ccc3ncc(C#N)c(Nc4ccc(F)c(Cl)c4)c3c2)cnc1Cl`, for which the growth is 11.2% (inactive). Take `CCN(CC)CCN1C(=O)c2c(c(C)c3c(oc4ccc(O)cc43)c2C)C1=O`: the growth was 38.3% (inactive). On to `O=C(O)/C=C/C(=O)Nc1cccc(Cn2nnc3cc(Cl)c(Cl)cc32)c1`, for which the growth was 102% (inactive). On to `O=C1/C(=C2\SC(=S)N(C3CC3)C2=O)SC(=S)N1C1CC1`, for which the growth is 96.3% (inactive). With `COc1cc2nc3sc(C(=O)Nc4ccc(C(=O)OC(C)C)cc4)c(C(=O)Nc4ccc(Cl)cc4C)n3c(=O)c2cc1OC` the figure was 77.7% (inactive).

Turning to `CCN1C2CCC1/C(=C\c1ccc(F)cc1)C(=O)/C2=C/c1ccc(F)cc1`, the growth was 35.9% (inactive). In the case of `OCCNCCNC(Cc1ccc(Cl)cc1)c1ccccc1` (stereo not given), the growth is 90.5% (inactive). On to `CC1(C)CC[C@]2(CO)CC[C@]3(C)[C@H](CC[C@@H]4[C@@]5(C)CCCNC(C)(C)[C@@H]5CC[C@]43C)[C@H]2[C@H]1O`, for which the growth is 95.1% (inactive). With `COc1cc(-c2nc3sccn3c2-c2ccnc(NCCNS(=O)(=O)c3ccc(Cl)cc3)n2)ccc1F` the figure was 21.5% (inactive); with `Ic1ccccc1I`, 94.3% (inactive). Take `Cc1ccc(-c2csc(NC(=O)c3ccccc3CN3C(=O)c4ccccc4C3=O)n2)cc1`: the growth is 106% (inactive).

For `COC(=O)CC[C@@H]1O[C@@H](c2ccc(F)cc2)[C@@H](O)[C@H]1O`, the growth is 92.9% (inactive). `C[C@@H]1O[C@@H](O[C@@H]2C[C@H](c3ccc4c(c3O)C(=O)C3=C(C4=O)[C@@]4(O)C(=O)C[C@](C)(O)C[C@@]4(O)C=C3)O[C@H](C)[C@H]2O)CC[C@@H]1O[C@H]1C[C@@H](O)[C@H](O)[C@@H](C)O1`: the growth is 110% (inactive). In the case of `CCCC(CC)(C(=O)Nc1ccc2nc(C)cc(N)c2c1)C(=O)Nc1ccc2nc(C)cc(N)c2c1`, the growth is 96.6% (inactive). In the case of `CCOC(=O)c1ccccc1-c1c2ccc(=[N+](C)C)cc-2oc2cc(N(C)C)ccc12`, the growth was 13.5% (inactive). `O=C1/C=C/[C@@H](O)[C@@H]2C[C@@H](O)C[C@H]2/C=C/CCC[C@@H](O)CCO1`: the growth is 77.8% (inactive). With `CC1CCN(C(=S)SCC(=O)NC(=O)c2ccccc2)CC1`, the growth is 109% (inactive). Turning to `Nc1nc(NC(=O)Nc2ccc(C(=O)O)cc2)nn1-c1ccc(S(N)(=O)=O)cc1`, the growth is 95.4% (inactive).

In the case of `CN(C)c1ccc(-c2ccc3c(c2)c(-c2ccccc2)nc(=O)n3C)cn1`, the growth is 20.7% (inactive).

`O=C(Cc1ccc(/C=C/C(=O)c2ncc[nH]2)cc1)Nc1cc(C(F)(F)F)cc(C(F)(F)F)c1`: the growth was 89.6% (inactive). Take `COc1cc(NC(=O)c2cncnc2Nc2ccc3c(ccn3Cc3ccccn3)c2)cc(OC)c1`: the growth is 36.5% (inactive). The result for `Cc1nc2c(c(=O)[nH]1)C(c1ccccc1)c1ccc3ccccc3c1O2` (stereo not given) reads 22.2% (inactive). The result for `Cc1cc(Nc2ccc(C(=O)N3CCCC3)cc2)nc(NCCCNc2ccnc3cc(Cl)ccc23)n1` reads 82.5% (inactive); that for `COc1cccc(/C=C/C(=O)c2cccc(Nc3nc(Nc4ccccc4)nc(Nc4ccccc4)n3)c2)c1`, 89.4% (inactive); that for `C[C@H](CCCC(=O)NCC#CCN1CCN(C)CC1)[C@H]1CC[C@H]2[C@@H]3CC[C@@H]4CC(=O)CC[C@]4(C)[C@H]3CC[C@]12C`, 85.1% (inactive). On to `Cc1ccnc(Nc2ccc([N+](=O)[O-])c(NCCN3CCOCC3)n2)c1`, for which the growth was 24.1% (inactive).

As to `CCC1S/C(=N\N=C(\C)c2cc3cc(Cl)ccc3o2)N(c2ccccc2)C1=O` (stereo not given), the growth is 61.5% (inactive). For the compound `O=C(CI)NC(=O)NC(=O)NCc1ccccc1`, the growth was 6.48% (active). As to `O=c1nc(-c2ccccc2)c2cc(-c3ccc(C(F)(F)F)nc3)ccc2[nH]1`, the growth was 98.6% (inactive). With `CC1=CC(c2ccco2)=C2C(N)=NNC2N1` (stereo not given) the figure was 104% (inactive). `CC1(C)CC[C@]23CC[C@]4(C)[C@H](CC[C@@H]5[C@@]6(C)C/C(=C/c7ccncc7)C(=O)C(C)(C)[C@@H]6CC[C@]54C)[C@H]2[C@H]1OC3`: the growth is 96.6% (inactive).
